Measurements taken from ChEMBL document CHEMBL1157539, “Thousands of chemical starting points for antimalarial lead identification” (Nature, 2010).

Experiments:
Assay type in all cases: functional
Plasmodium falciparum [1] = experiment: GSK_TCMDC: Inhibition of Plasmodium falciparum 3D7 in whole red blood cells, using parasite LDH activity as an index of growth. Test compounds present at 2uM
Plasmodium falciparum [2] = experiment: GSK_TCMDC: Inhibition of Plasmodium falciparum Dd2 in whole red blood cells, using parasite LDH activity as an index of growth. Test compounds present at 2uM
HepG2 = experiment: GSK_TCMDC: Percent inhibition of human HepG2 cell line. Test compounds present at 10uM.

Row | SMILES | Inhibition (Plasmodium falciparum [1]) | Inhibition (Plasmodium falciparum [2]) | Inhibition (HepG2)
1 | FC(F)(F)c1ccc2[nH]c(-c3ccc(-c4cccc(CNCc5cnn(-c6ccccc6)n5)c4)cc3)nc2c1.O=C(O)C(F)(F)F | 99% | 83% | 19%
2 | O=C(NCc1ccco1)c1ccc(S(=O)(=O)c2ccc(Cl)cc2)cc1 | 97% | 95% | 6%
3 | Br.COc1ccc(CCON2C(=N)N=C(N)NC2(C)C)cc1OC | 96% | 93% | 64%
4 | N=C(N)Nc1nc(-c2cccc(NCCCCCCCCON3C(N)=NC(N)=NC34CCCCC4)c2)cs1.O=C(O)C(F)(F)F | 97% | 42% | 3%
5 | Cc1[nH]c2ccc(O)cc2c1C1CCN(CCCCCNC(=O)/C=C/c2ccc(Cl)c(Cl)c2)CC1 | 100% | 1% | 33%
6 | COc1cccc(C2CCCN(CCCCNC(=O)c3ccc(NC(=O)c4ccc(Cl)cc4)cc3)C2)c1 (stereo not given) | 95% | 6% | 24%
7 | Cl.N#Cc1ccc2c(c1)CCN(CCC1CCC(NC(=O)/C=C/c3cnc4ccccc4c3)CC1)CC2 (stereo not given) | 87% | 21% | 22%
8 | Br.CC1(C)NC(N)=NC(=N)N1OCCSCCON1C(=N)N=C(N)NC1(C)C | 95% | 81% | 34%
9 | CCN(CC)CCCn1c(N)c(-c2nc3ccccc3[nH]2)c2nc(C#N)c(C#N)nc21 | 100% | 99% | 8%
10 | O=c1c2ccccc2[nH]c2nc3ccccc3c(Nc3ccccc3)c12 | 98% | 97% | 8%
